From the supplement of paper PMC6555819 come the findings set out here.

What all share (experiment): PBM binding z-score (relative to random genomic background probes); higher = stronger binding; sequences stand for … in GC…GCGATTGACAGCGTAGAATGAAGG
Test [1] concerns FXR:RXRa (NR concentration 270 nM, RXRa partner concentration 90 nM). Put shortly: (§1)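 Regression normalization was applied to scanned fluorescence from custom Agilent 4×180K protein-binding microarrays. Before scanning, arrays were incubated 1 h with ligand-free nuclear receptor dimers, and binding was detected with antibodies against each partner (one per run). Binding z-scores use the random background probes as reference.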

Test [2] deals with LXRa:RXRa (NR concentration 270 nM, RXRa partner concentration 90 nM). In short, it runs like this: as §1
Test [3] relates to LXRa homodimer (NR concentration 270 nM). In short, it runs like this: as §1
Test [4] concerns LXRb:RXRa (NR concentration 270 nM, RXRa partner concentration 90 nM). Put shortly:
as §1

In test [5] the test system is LXRb homodimer (NR concentration 270 nM). Put shortly:
as §1

Test [6] deals with PPARa:RXRa (NR concentration 270 nM, RXRa partner concentration 90 nM). Put shortly:
as §1

The test system of test [7] is PPARg:RXRa (NR concentration 180 nM, RXRa partner concentration 90 nM). Put shortly: as §1
For test [8], the system named is PPARg:RXRa 270nM:90nM, anti-RXR (NR concentration 270 nM, RXRa partner concentration 90 nM). In short, it runs like this: as §1
Test [9] concerns PPARg:RXRa 30nM:10nM, anti-RXR (NR concentration 30 nM, RXRa partner concentration 10 nM). Put shortly:
as §1

Test [10] concerns PPARg:RXRa 90nM:30nM, anti-RXR (NR concentration 90 nM, RXRa partner concentration 30 nM). Put shortly:
as §1

Consider ATCGAAAGGTCGAACGTGAGTATACCCACCCGAA, for which the PBM binding z-score in [1] is 4.36; in test [2], 3.99; in test [3] it was 0.856; in test [4], 3.32; in test [5] it was 1.01; in test [6], 4.39. Besides, the PBM binding z-score in [7] came to 2.81; in test [8], 2.76; in [9] it was 1.14; in test [10] it was 2.12.

Consider GGAACGAGGGCATTCTAGTTGATAGCATGGCGAT, for which the PBM binding z-score was 1.44 in test [1]; 1.08 in test [2]; -0.665 in test [3]; 0.264 in [4]; -0.166 in test [5]; 1.21 in test [6]. The PBM binding z-score in [7] was 0.871; in [8] it was 0.642; in test [9], -0.247; in test [10], 0.231.

For the sequence TCTTGTAGATCAGAAGGTTAAGAAAGCTGGCCAA, the PBM binding z-score in test [1] is 0.619; in test [2], 1.02; in test [3], 0.09; in [4] it was 1.16; in test [5], -0.193; in test [6], 1.54. Also, the PBM binding z-score was 0.167 in [7], 2.4 in [8], 3.46 in test [9] and 3.03 in test [10].

GCGAGCAGGCCATTTGGGTCACTCAATGACGGGC: the PBM binding z-score in test [1] was 0.039; in test [2] it was -0.0343; in test [3], -0.692; in [4], 0.145; in test [5], -1.06; in test [6], 1.37. The PBM binding z-score is 0.6 in test [7], 0.408 in test [8], -0.542 in test [9] and 0.0983 in [10].

For the sequence TCATATAGGTAAATGCTAGGTGAAACTCCGATCT, the PBM binding z-score was 1 in test [1]; 0.883 in test [2]; 0.327 in [3]; 0.756 in test [4]; -0.00744 in test [5]; 1.4 in test [6]. In addition, the PBM binding z-score in [7] is 0.976; in [8], 2.12; in test [9], 4.01; in test [10], 2.96.

In the case of TAGCCTAGGTCATTGGGCAAGTATAGTACGCATC, the PBM binding z-score in test [1] worked out at 4.44; in test [2], 3.37; in test [3], 0.712; in test [4] it was 2.16; in test [5] it was 0.361; in test [6], 3.46. Further, the PBM binding z-score in test [7] was 2.93; in test [8], 3.07; in [9], 0.725; in [10] it was 1.95.

In the case of TTACCCAGGTGAGCTGAGGTCGTTGATCCAACTC, the PBM binding z-score is 1.83 in [1]; 0.726 in test [2]; -0.313 in test [3]; 0.515 in test [4]; -1.12 in [5]; 1.35 in [6]. Also, the PBM binding z-score in test [7] was 0.177; in [8] it was 0.382; in test [9] it was -0.172; in test [10], 0.184.

With CCTACTGGGCCAAAAAGGTCATTGTTGCCGATAA, the PBM binding z-score in test [1] turned out to be 3.25; in [2] it was 4.03; in test [3], 2.95; in [4] it was 4.03; in test [5] it was 0.141; in test [6], 4.47. In addition, the PBM binding z-score in test [7] turned out to be 2.62; in test [8], 4.03; in test [9], 1.19; in [10], 2.96.

For GGAACGAGGGCATTCGAGTTGATAGCGTGGCGAT, the PBM binding z-score in [1] is 1.41; in [2], 1.5; in [3], -0.572; in [4] it was -0.00424; in test [5], -0.698; in test [6] it was 1.35. Also, the PBM binding z-score in test [7] is 0.634; in test [8], 0.67; in test [9], -0.488; in test [10], 0.214.

Turning to ACTAGTTGGTCAGCTGAGATCACACACAATTCGG, the PBM binding z-score in test [1] is -0.123; in test [2], -0.166; in test [3] it was -0.172; in [4] it was 0.118; in test [5] it was 0.186; in [6], -0.138. The PBM binding z-score worked out at 0.977 in test [7], 0.171 in test [8], 0.202 in test [9] and 0.195 in [10].

On to TCTCGGAGGACACCAAGGTCAGAGCTTTCCAGAG, for which the PBM binding z-score is 1.66 in [1]; 1.05 in test [2]; 0.191 in [3]; 1.09 in [4]; -0.834 in [5]; 1.86 in test [6]. Moreover, the PBM binding z-score in test [7] worked out at 0.127; in test [8] it was 1.65; in test [9], 2.01; in test [10], 1.76.

As to TCTATTAGTTGATTAGGCCAACCGAAACAGCGGA, the PBM binding z-score is 0.75 in test [1]; 0.591 in test [2]; 0.444 in test [3]; 0.663 in test [4]; 0.882 in [5]; 0.722 in [6]. Also, the PBM binding z-score amounted to 0.22 in test [7], 2.07 in [8], 3.98 in [9] and 3.02 in test [10].
